The whole screen tested about 3,200 compounds, of which about 300 (9.4%) showed activity. The sample holds actives, similar compounds and a random draw of the others, so the mix is not that of the screen. Unmarked numbers belong to inactive results.

This assay relates to A673/TR/shEF. The assay can be described thus: cell viability (LOESS-normalised, relative to median of negative controls) (log2 ratio); higher = more viable cells (less compound effect), active = hit call of the paper (over 3 MAD below the median). The conditions noted are these: treatment time: 72 h. Summed up: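 For three days, A673/TR/shEF Ewing sarcoma cells in 384-well plates (1,500 per well) were treated with library compounds at two or more concentrations or with DMSO controls, after doxycycline had been added or withheld 24 h beforehand to induce EWS-FLI1 shRNA knockdown. Viability was read by CellTiter-Glo luminescence on an Envision reader. The data were LOESS-corrected per plate, divided by the median of negative controls and log2-transformed.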

Where [1] appears, read: 0.25 µM, library screen: screen1, EWS-FLI1 expression: high (no doxycycline).
Setting [2] is: 0.25 µM, library screen: screen1, EWS-FLI1 expression: low (doxycycline-induced shRNA knockdown).
The mark [3] stands for this setting: 2.5 µM, library screen: screen1, EWS-FLI1 expression: high (no doxycycline).
[4] abbreviates: 2.5 µM, library screen: screen1, EWS-FLI1 expression: low (doxycycline-induced shRNA knockdown).
[5] abbreviates: 0.25 µM, library screen: screen2, EWS-FLI1 expression: high (no doxycycline).
Where [6] appears, read: 0.25 µM, library screen: screen2, EWS-FLI1 expression: low (doxycycline-induced shRNA knockdown).
The mark [7] stands for this setting: 2.5 µM, library screen: screen2, EWS-FLI1 expression: high (no doxycycline).
[8] abbreviates: 2.5 µM, library screen: screen2, EWS-FLI1 expression: low (doxycycline-induced shRNA knockdown).

Turning to `Clc1ccc(Cl)cc1`, the “cell viability (log2)” value is 0.0995 under setting [1], 0.0885 under setting [2], 0.0618 under setting [3] and 0.0905 under setting [4].

Turning to `C[C@@H]1CC[C@H]2[C@@H](C)C(=O)O[C@@H]3OC4(C)CC[C@@H]1[C@]32OO4`, the “cell viability (log2)” value is 0.0266 under setting [1], 0.0821 under setting [2], 0.0419 under setting [3] and -0.14 under setting [4].

In the case of `COc1cc2c(cc1OC)[C@@]13CCN4CC5=CCO[C@H]6CC(=O)N2[C@H]1[C@H]6[C@H]5C[C@H]43`, the “cell viability (log2)” value runs as follows: under setting [1], 0.0057; under setting [2], 0.0368; under setting [3], 0.098; under setting [4], -0.0757.

As to `C/C=C(/C)C(=O)O[C@H]1CC[C@@]2(C)[C@@H]3CC[C@H]4[C@]5(O)C[C@H](O)[C@@]6(O)[C@@H](CN7C[C@@H](C)CC[C@H]7[C@@]6(C)O)[C@]5(O)C[C@@]42O[C@]13O`, the “cell viability (log2)” value is, setting by setting: under setting [1], 0.0954; under setting [2], 0.0385; under setting [3], 0.186; under setting [4], -0.0784.

As for `C[C@]12C=CC(=O)C=C1CC[C@@H]1[C@@H]2CC[C@]2(C)C(=O)CC[C@@H]12`, the “cell viability (log2)” value by setting is: under setting [1], 0.0143; under setting [2], 0.0386; under setting [3], -0.0049; under setting [4], 0.0547.

As for `O=c1cccc2n1C[C@@H]1CNC[C@H]2C1`, the “cell viability (log2)” value is, setting by setting: under setting [1], 0.0148; under setting [2], -0.00559; under setting [3], 0.016; under setting [4], 0.0651.

Turning to `CN1C2CCC1CC(OC(=O)c1cc(Cl)cc(Cl)c1)C2` (configuration not stated), the “cell viability (log2)” value reads like this: under setting [5], 0.173; under setting [6], 0.0634; under setting [7], 0.093; under setting [8], -0.00531.

As to `CC(Cc1ccc(OCC(=O)O)cc1)NCC(O)c1cccc(Cl)c1` (configuration not stated), the “cell viability (log2)” value under setting [5] is 0.122, the “cell viability (log2)” value under setting [6] was 0.143, the “cell viability (log2)” value under setting [7] is 0.229 and the “cell viability (log2)” value under setting [8] is 0.136.

`CC1C2Cc3ccc(O)cc3C1(C)CCN2CC1CC1` (configuration not stated): the “cell viability (log2)” value by setting is: under setting [5], 0.105; under setting [6], 0.104; under setting [7], 0.153; under setting [8], 0.0285.

Turning to `CN[C@@H]1C[C@@H](c2ccc(Cl)c(Cl)c2)c2ccccc21`, the “cell viability (log2)” value was 0.0875 under setting [5], 0.13 under setting [6], 0.173 under setting [7] and 0.199 under setting [8].

`C=CCN1CCc2cccc3c2[C@H]1Cc1ccc(O)c(O)c1-3`: the “cell viability (log2)” value runs as follows: under setting [5], 0.199; under setting [6], 0.00481; under setting [7], 0.133; under setting [8], 0.0436.

For the compound `COc1cc(OC)c2c(c1)OC(c1ccc(OC)c(OC)c1)C(O)C2` (configuration not stated), the “cell viability (log2)” value runs as follows: under setting [1], 0.123; under setting [2], 0.00653; under setting [3], 0.0915; under setting [4], 0.0594.

Consider `COc1ccc(C[C@H]2NC[C@H](O)[C@H]2OC(C)=O)cc1`, for which the “cell viability (log2)” value under setting [1] is -0.49 (active), the “cell viability (log2)” value under setting [2] was -0.228 (active), the “cell viability (log2)” value under setting [3] is -2.24 (active) and the “cell viability (log2)” value under setting [4] is -1.04 (active).

As to `C/C=C/c1ccc2c(c1)OCO2`, the “cell viability (log2)” value is 0.0443 under setting [1], -0.0135 under setting [2], 0.1 under setting [3] and 0.0835 under setting [4].

On to `C=CCC1(C(C)CCC)C(=O)NC(=S)NC1=O` (configuration not stated), for which the “cell viability (log2)” value is 0.103 under setting [1], 0.0758 under setting [2], 0.146 under setting [3] and 0.0138 under setting [4].

On to `C[C@@H]1O[C@@H](O[C@H]2C[C@@H](O)[C@]3(CO)[C@H]4[C@H](O)C[C@]5(C)[C@@H](C6=CC(=O)OC6)CC[C@]5(O)[C@@H]4CC[C@]3(O)C2)[C@H](O)[C@H](O)[C@H]1O`, for which the “cell viability (log2)” value is -2.32 (active) under setting [1]; -1.95 (active) under setting [2]; -0.747 (active) under setting [5]; -0.523 (active) under setting [6]; -3.06 (active) under setting [3]; -3.54 (active) under setting [4]. Also, the “cell viability (log2)” value was -4.02 (active) under setting [7] and -3.81 (active) under setting [8].

On to `COC1C(O)C(O[C@H]2CC[C@]3(C=O)C4C(CC[C@]3(O)C2)[C@@]2(O)CC[C@H](C3=CC(=O)OC3)[C@@]2(C)C[C@H]4OC(C)=O)OC(C)C1OC(C)=O` (some centres not stated), for which the “cell viability (log2)” value under setting [1] is 0.109, the “cell viability (log2)” value under setting [2] was 0.146, the “cell viability (log2)” value under setting [3] is 0.0847 and the “cell viability (log2)” value under setting [4] is 0.082.

Turning to `CC1O[C@H](O[C@H]2C[C@@H](O)[C@]3(CO)C4C(O)C[C@]5(C)C(C6COC(=O)C6)CC[C@]5(O)C4CC[C@]3(O)C2)C(O)C(O)[C@H]1O` (some centres not stated), the “cell viability (log2)” value reads like this: under setting [5], 0.151; under setting [6], 0.0734; under setting [7], 0.15; under setting [8], 0.134.

Regarding `CC(=O)OCC1=C(C(=O)O)N2C(=O)[C@@H](NC(=O)CCCC(N)C(=O)O)C2SC1` (some centres not stated), the “cell viability (log2)” value under setting [1] was 0.128, the “cell viability (log2)” value under setting [2] is 0.143, the “cell viability (log2)” value under setting [3] was 0.14 and the “cell viability (log2)” value under setting [4] is -0.0301.

As to `C[C@@H]1O[C@@H](O[C@H]2CC[C@]3(C=O)[C@H]4CC[C@]5(C)[C@@H](C6=CC(=O)OC6)CC[C@]5(O)[C@@H]4CC[C@]3(O)C2)[C@H](O)[C@H](O)[C@H]1O`, the “cell viability (log2)” value is, setting by setting: under setting [1], 0.0221; under setting [2], 0.0427; under setting [3], -3.36 (active); under setting [4], -3.89 (active).

Take `COC1C[C@H](O[C@H]2CC[C@]3(C)C4CC[C@]5(C)[C@@H](C6=CC(=O)OC6)CC[C@]5(O)C4CC[C@]3(O)C2)OC(C)[C@H]1O` (some centres not stated): the “cell viability (log2)” value was -0.209 (active) under setting [1], -0.262 (active) under setting [2], -3.79 (active) under setting [3] and -2.17 (active) under setting [4].

With `CNc1ccc2oc(C[C@@H]3OC4(CC[C@@H]3C)O[C@H](C(C)C(=O)c3ccc[nH]3)[C@H](C)C[C@H]4C)nc2c1C(=O)O` (some centres not stated), the “cell viability (log2)” value is, setting by setting: under setting [1], 0.111; under setting [2], 0.0323; under setting [5], -0.082 (active); under setting [6], 0.0959; under setting [3], -0.0263; under setting [4], -1.11. Moreover, the “cell viability (log2)” value under setting [7] was -0.175 (active) and the “cell viability (log2)” value under setting [8] was 0.1.

Take `CCCCCCCCCCCCCCCC[n+]1ccccc1`: the “cell viability (log2)” value by setting is: under setting [1], 0.0178; under setting [2], -0.00413; under setting [3], -1.66 (active); under setting [4], -2.21 (active).

For `CC[C@@H](C)C(=O)O[C@H]1[C@H](O)[C@H]2[C@@H](CN3C[C@@H](C)CC[C@H]3[C@@]2(C)O)[C@@H]2C[C@]34O[C@]5(O)[C@@H](OC(=O)[C@@](C)(O)CC)CC[C@@]3(C)[C@@H]5[C@@H](OC(C)=O)[C@@H](OC(C)=O)[C@H]4[C@@]21O`, the “cell viability (log2)” value reads like this: under setting [1], -0.0817; under setting [2], -0.0114; under setting [3], 0.16; under setting [4], -0.013.

Consider `CO[C@H]1C[C@H](O[C@H]2CCC3(C=O)C4CCC5(C)C(C6=CC(=O)OC6)CCC5(O)C4CC[C@]3(O)C2)O[C@H](C)[C@H]1O` (some centres not stated), for which the “cell viability (log2)” value was -0.95 (active) under setting [1], -1.15 (active) under setting [2], -3.9 (active) under setting [3] and -3.2 (active) under setting [4].

Regarding `C=CCN1C[C@@H](C)N([C@H](c2ccc(C(=O)N(CC)CC)cc2)c2cccc(OC)c2)C[C@@H]1C`, the “cell viability (log2)” value is 0.0848 under setting [5], 0.0464 under setting [6], 0.222 under setting [7] and 0.00445 under setting [8].

The values are drawn from the supplement of paper PMC6089552.
